High-throughput results (PubChem BioAssay)
The list is not random: actives were taken first. Their share in the collection is about 1.8%.
EWS-Fli inh: EWS/Fli-driven NR0B1 reporter inhibitors, primary screen, A673 cells, NR0B1 luciferase, luminescence, MLPCN library. viability-normalised. inhibition, % at 12.6 µM. 350,000 tested, 0.67% active;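 active means mean inhibition of at least 50% after viability correction, with every replicate also passing that limit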;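 further: firefly luciferase signal divided by Alamar Blue viability fluorescence both relative to DMSO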
CFTR F508del cor: F508del CFTR correction, initial screen, CFBE line, single point | CFBE cells, YFP halide quenching; stimulated with forskolin plus potentiator P3; % fluorescence drop versus neutral controls | activity (quench increase), % at 7.58 µM | 350,000 tested, 0.36% active;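 active means mean added fluorescence quench of at least 8% versus neutral control, with both replicates also reaching 8%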;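 further: cells transiently co-express mutant CFTR-F508del with the halide-sensitive YFP; corrector assay measuring rescue of mutant channel to the surface after 24 h compound exposure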
PAX8 inh HTS: inhibitors of PAX8-driven TPO luciferase reporter, primary screen, RMG-I cells, single concentration; SteadyGlo, 24 h; inhibition, % at 12.6 µM; 360,000 tested, 1.2% active;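 active means mean replicate inhibition at least 60% with every replicate also reaching 60%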;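 further: luciferase light reporting Pax8 driven TPO promoter activity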
LGR2 antag: inhibitors of bursicon-induced LGR2 CRE-luciferase signal, primary screen, cell-based, HEK293, CRE-luciferase reporter, bursicon stimulation; Drosophila bursicon receptor LGR2 (rickets); bursicon-stimulated, 4 h; inhibition, % at 9.99 µM; 380,000 tested, 0.35% active;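 active means drop in luminescence signal, shown as inhibition above about 50% in the replicate tests, limit read from the data, passing the limit was not always enough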;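 further: agonist challenge used bursicon conditioned medium at about half maximal strength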
Hits are given with their value; . = inactive; ? = inconclusive; / = not tested or not shown; ! = repeats disagree.

SMILES	EWS-Fli inh	CFTR F508del cor	PAX8 inh HTS	LGR2 antag
C[C@@H]1CCCCO[C@@H](CN(C)CC2CCCCC2)[C@@H](C)CN([C@@H](C)CO)C(=O)c2cc(NC(=O)Nc3ccc(C(F)(F)F)cc3)ccc2O1	65	.	100	/
C[C@H]1CN([C@@H](C)CO)C(=O)Cc2cc(NC(=O)Nc3ccc4c(c3)OCO4)ccc2O[C@H]1CN(C)S(=O)(=O)c1ccc(Cl)cc1	58	.	/	.
CSCCC(NS(=O)(=O)c1ccc2c(c1)oc(=O)n2C)C(=O)NC1CCCCC1 (configuration not stated)	.	.	.	.
O=C(O)C[C@@H]1C[C@H]2c3cc(NS(=O)(=O)c4ccccc4)ccc3O[C@H]2[C@@H](CO)O1	.	.	/	.
COc1ccc(C(=O)N/N=C(\C)c2ccccn2)cc1OC	/	.	70	.
Nc1ccc(CCNc2ncnc3c2ncn3[C@@H]2O[C@H](CO)[C@@H](O)[C@H]2O)cc1	.	.	.	.
O=C(c1cc([N+](=O)[O-])ccc1Cl)N1CCN(c2ccc(F)cc2)CC1	.	.	.	.
O=C1/C(=C/c2ccccc2)CN(C(=O)CCN2CCOCC2)C/C1=C\c1ccccc1	65	.	.	103
Brc1ccc(-c2noc(-c3ccccn3)n2)o1	.	.	.	.
O=c1ccn(Cc2ccccc2)cc1	.	.	.	.
Cc1cc(C)cc(N=c2c([N+](=O)[O-])nn(-c3ccc4c(c3)OCCO4)n2O)c1	.	.	100	.
COc1ccc(/C=N/Nc2cc(C)nc3ccc(Br)cc23)cc1	.	.	95	93
C[C@@H]1CCCCO[C@H](CN(C)Cc2ccc(Cl)c(Cl)c2)[C@@H](C)CN([C@@H](C)CO)C(=O)c2cc(NS(=O)(=O)c3ccccc3)ccc2O1	.	.	103	/
CCCN(CCC)S(=O)(=O)c1ccc(Cl)c([N+](=O)[O-])c1	54	.	.	84
O=C(C[C@H]1CC[C@@H]2[C@H](COC[C@@H](O)CN2Cc2cccc(C(F)(F)F)c2)O1)NCc1ccc(F)cc1	.	.	.	.
O=c1ccn([C@H]2C[C@H](O)[C@@H](CO)O2)c(=O)[nH]1	.	.	/	.
CC(=O)Nc1ccc2nc(NC(=O)C(Cl)(Cl)Cl)sc2c1	.	.	.	.
Cc1nc2c(-c3ccc(F)cc3)cnn2c(N)c1-c1ccccc1	.	.	.	64
O=C(CN1CCOc2ccccc21)NCc1ccc(F)cc1	.	.	.	?
COc1ccc(NC(=O)Cc2ccsc2)cc1S(=O)(=O)N1CCOCC1	.	.	.	.
O=C(Cn1cnc2c(NCc3ccccc3)ncnc21)NCc1ccccc1	56	.	.	.
O=c1c2ccccc2ncn1CCCOc1ccccc1[N+](=O)[O-]	/	/	/	.
CC(NCCN(C)C)C1CCC2C3CCc4cc(O)ccc4C3CCC12C (configuration not stated)	.	.	.	.
CN1OC[C@@H]2CN(C(=S)Nc3cc(C(F)(F)F)cc(C(F)(F)F)c3)[C@H](c3ccccc3Br)C[C@@H]21	.	.	84	.
CC(=O)N1CCCCN2[C@H](C1)[C@H](c1ccc(-c3cccc(C)c3)cc1)[C@@H]2CO	.	.	74	.
SMILES	EWS-Fli inh	CFTR F508del cor	PAX8 inh HTS	LGR2 antag
c1ccc2c(NCC3CCCO3)nc(N3CCCCC3)nc2c1 (configuration not stated)	.	.	63	.
O=C(C[C@H]1CC[C@H]2[C@@H](COC[C@@H](O)CN2S(=O)(=O)c2ccccc2Cl)O1)N1CCC(Cc2ccccc2)CC1	.	.	80.2	.
COc1ccc([N+](=O)[O-])cc1NC(=O)CCN1CCN(c2ccccc2)CC1	.	.	.	.
CC(C)(O)c1ccc2c(c1)CCC1C(C)(C(=O)O)CCCC21C (configuration not stated)	.	.	/	.
COc1ccc(C(=O)/C=C/Sc2nc3ccccc3o2)cc1	55	.	.	.
COc1ccc(N(C)S(=O)(=O)c2cccc(C(=O)Nc3nc4ccccc4[nH]3)c2)cc1	.	.	.	.
COc1ccc(COc2cc(-c3cccc(OC)c3)nc3ccc(NC(=O)c4ccccc4)cc23)cc1	58.2	.	.	.
CC(C)(C)OC(=O)NCCCC[C@H](NC(=O)c1[nH]cnc1C(=O)Nc1ccc(CNC(=O)OC(C)(C)C)cc1)C(=O)OC(C)(C)C	.	.	110	.
C[C@@H]1CCCCO[C@H](CN(C)C(=O)NC2CCCCC2)[C@@H](C)CN([C@@H](C)CO)C(=O)c2cc(NC(=O)NC3CCCCC3)ccc2O1	.	.	.	.
